A selection: hits, their analogues and other compounds. The true share with any hit is near 7.3%.
HCV inh – qHTS Assay for Inhibitors of Hepatitis C Virus (HCV). Potency, µM (series often up to 41.8 µM), for the others: top-dose activity change, negative = inhibition, most hits filed as inhibitors. 3.4% of 340,000 active. Huh7.5.1 HCVcc-Cre infection, luciferase reporter, 44 h; also: potency is read from the fitted curve at half-maximal effect
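Whole-lifecycle infectious HCVcc-Cre system; cells 1,000/well, compound then virus (~0.5 moi) added 4 h after plating, 44 h culture. Luciferase read 15 sec following 15 min substrate incubation, room temp.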
AmpC inh detg – qHTS Inhibitors of AmpC Beta-Lactamase (assay with detergent). AmpC hydrolysis of nitrocefin, absorbance 480 nm, 0.01% Triton. Potency, µM (titrated, usually from 114 µM), for the others: at the top dose activity change, negative = inhibition, usual class: inhibitors. 0.041% of 370,000 active;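 also: potency is read from the fitted curve at half-maximal effect; 0% = no-compound wells and -100% = no-enzyme wells; nearly all actives have a fitted effect of over 25% in size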
Target sequence (P00811 whole entry, looked up): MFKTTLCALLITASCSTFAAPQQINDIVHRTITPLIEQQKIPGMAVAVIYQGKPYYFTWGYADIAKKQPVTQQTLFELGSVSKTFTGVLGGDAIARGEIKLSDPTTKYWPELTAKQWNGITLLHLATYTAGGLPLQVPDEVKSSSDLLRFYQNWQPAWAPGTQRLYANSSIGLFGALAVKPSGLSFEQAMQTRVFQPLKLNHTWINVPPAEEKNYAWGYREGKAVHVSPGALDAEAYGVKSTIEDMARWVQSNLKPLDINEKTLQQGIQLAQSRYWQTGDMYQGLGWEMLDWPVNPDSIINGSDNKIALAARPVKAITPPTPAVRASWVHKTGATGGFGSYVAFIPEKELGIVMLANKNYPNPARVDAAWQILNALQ
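AmpC (5.3 nM in the dispensed reagent) in 20 mM phosphate pH 7.0 with 0.01% (detergent screen) or 0.0001% Triton X-100 was preincubated with compounds for 15 min at room temperature. Nitrocefin was then added from an 800 uM solution, and hydrolysis was followed at 480 nm.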
HCMV antiviral – qHTS Assay for inhibitors of the human cytomegalovirus (HCMV). HFF cells, HCMV-luciferase reporter, 72 h; active compounds read low. activity change, negative = inhibition, % at 57.5 µM. 4.5% of 410,000 active. AID 1259415, 2018; in the data active = activity change below about -60%; inconclusive = no clear call, values can overlap the other calls; inactive = above about -39%
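Two compound doses tested in HFFs infected with HCMV-luciferase, MOI 1 PFU/cell, 72 h at 37C. Lysate luminescence read with OneGlo; data normalized against buffer-only and 10uM Salinomycin inhibitor controls.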
FMDV antiviral – High Throughput Screening for Foot and Mouth Disease Virus Antivirals; Potency, µM (doses to about 57.9 µM), without a hit: at the top dose activity change, negative = inhibition, hits mostly inhibitors; FMDV antiviral cell-based qHTS; 1.2% of 410,000 active; calls by dose curve; tested in HEK293T cells; also: read-out not given here; potency is read from the fitted curve at half-maximal effect; nearly all actives have a fitted effect of over 45% in size
AmpC inh no detg – qHTS Inhibitors of AmpC Beta-Lactamase (assay without detergent); Potency, µM (highest dose often 57.1 µM), for the others: at the top dose activity change, negative = inhibition, hits mostly inhibitors; 0.52% of 330,000 active; AmpC nitrocefin hydrolysis, absorbance 480 nm, 0.0001% Triton;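 also: potency is read from the fitted curve at half-maximal effect; plate controls were no compound for no effect and no enzyme for full effect; nearly all actives have a fitted effect of over 20% in size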
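AmpC (5.3 nM in the dispensed reagent) in 20 mM phosphate pH 7.0 with 0.01% (detergent screen) or 0.0001% Triton X-100 was preincubated with compounds for 15 min at room temperature. Nitrocefin was then added from an 800 uM solution, and hydrolysis was followed at 480 nm.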
* hit, by the source's call; ? = inconclusive; nt = not tested or not shown; + = active, no number; [ ] = another dose, or the depositor's remark. Unless noted, calls follow the shape of the dose curve; as a rule, active = well fitted curve in the direction sought with a large enough effect; inconclusive = small, poorly fitted or top-dose-only effect, or another doubt; inactive = no such curve, though single readings can be large; an effect the other way counts as inactive or inconclusive. Unless noted, % is scaled to controls: 0 for no effect and ±100 for the full control effect.

SMILES	HCV inh	AmpC inh detg	HCMV antiviral	FMDV antiviral	AmpC inh no detg
COCC(=O)Nc1sc2c(c1C(=O)OC)CCC(C)C2 (stereo not drawn)	7.08µM*	-11.4%	-7.8	7.3%	161.0%
NC(Cc1cc(O)c(O)cc1O)C(=O)O (stereo not drawn)	2.8%	50.1µM*	nt	nt	7.08µM*
COc1ccc(C(=O)OCC(=O)Nc2ccc(Cl)c(C(F)(F)F)c2)c(OC)c1OC	?	-4.1%	-61.9*	-26.2%	25.5%
CCOCCC(=O)Nc1ccc2c(c1)c(=O)n(C)n2Cc1cccc(C(F)(F)F)c1	nt	nt	-61.7*	0.0%	nt
N#Cc1sc2nc3c(cc2c1N)CCCC3	1.5%	-15.3%	-64.2*	0.3%	-21.3%
CCCCNCC1C(Oc2ccc(Cl)cc2)C(=O)N1c1ccccc1C (stereo not drawn)	?	?	-78.6*	-22.8%	4.0%
O=C(N[C@H](C(=O)N1CCC[C@H]1C(=O)NCCc1ccccc1Cl)C1CCCCC1)c1cccs1	nt	nt	11.5	nt	nt
CN1CCN(C(=S)c2ccc(Br)cc2)CC1	2.0%	7.0%	5.8	-4.2%	-11.6%
CC(OC(=O)[C@H](C)NC(=O)c1ccccc1Cl)C(=O)NCc1ccc2c(c1)OCO2 (stereo partly drawn)	-29.4%	-15.1%	?	0.9%	-8.4%
Cc1ccc(NC(=S)NNC(=O)c2ccccc2O)c(C)c1	-15.4%	5.2%	-4.1	9.9%	-33.2%
C[C@H](CO)N1C[C@H](C)[C@@H](CN(C)S(=O)(=O)c2cccc(C#N)c2)OCc2cnnn2CCCC1=O	nt	nt	27.8	-2.9%	nt
Cn1cc(/C=N/NC(=O)c2ccccc2O)c2ccccc21	-7.7%	-1.0%	13.8	42.9%	-58.6%
COc1ccc(C(=O)CC(Nc2ccc([N+](=O)[O-])cc2)c2ccc(OC)cc2)cc1 (stereo not drawn)	?	5.1%	8.3	3.8%	-30.4%
CCCC1CCC(C(=O)n2nc(N)c3cc4ccc(OC)cc4nc32)CC1 (stereo not drawn)	-6.9%[8.37 µM]	?	-20.7	-16.3%	-9.7%
CCN1C(=O)/C(=C/c2ccc(N3CCCC3)cc2)NC1=S	?	-5.4%	-64.6*	-24.5%	28.2µM*
Cc1nn(-c2ccccc2)c2nc(C3CC3)cc(C(=O)Nc3cccc(F)c3)c12	nt	22.9%	-66.6*	?	nt
CN(CC(=O)Nc1ccccc1Cl)C(=O)c1cccc(S(=O)(=O)N2CCN(c3ccccc3)CC2)c1	?	nt	-77.3*	?	nt
Cc1nn(-c2cccc(Cl)c2)nc1C(=O)Nc1cccc(C(=O)NC2CC2)c1	10µM*	-15.0%	3.5	?	-24.4%
COc1ccc(C(=O)NNC(=S)NC(=O)c2ccc(Cl)cc2)cc1	?	nt	-14.9	-22.9%	nt
Cc1noc(C)c1CN1CCN2C=C(C(=O)NCCCc3ccccc3)OC2=NC1=O	nt	nt	9.6	nt	nt
COc1ccc(CNC(=O)CCc2c(C)nn(-c3ccc(N4CCCC4)nn3)c2C)c(OC)c1	nt	-4.6%	-39.5	-1.4%	nt
O=C(c1cnn2c(C(F)F)cc(-c3ccccc3)nc12)N1CCN(Cc2ccc3c(c2)OCO3)CC1	11.2µM*	5.6%	-25.1	28.2µM*	179.2%
CCCC(=O)NC(c1ccco1)c1cc([N+](=O)[O-])c2cccnc2c1O (stereo not drawn)	-4.5%	-7.5%	-63.8*	-29.7%	-17.8%
O=C(c1cc(-c2cccs2)on1)N1CCN(C(c2ccccc2)c2ccccc2)CC1	2.82µM*	0.2%	?	-21.0%	-12.3%
CCOC(=O)[C@]12Cc3c(cc(OC)c(OC)c3OC)[C@H]1N(C)C(=O)c1cc(OC)ccc12	nt	nt	-100.9*	10µM*	nt
CCN(CC)S(=O)(=O)c1ccc(/C=C/C(=O)Nc2ccc(Br)cc2F)cc1	2µM*	0.7%	-73.0*	5.01µM*	-34.2%
O=[N+]([O-])c1cccc(CSc2ncnc3ccccc23)c1	-27.0%	-7.6%	-80.6*	-13.3%	-15.7%
Cc1cnc(-n2ncc(C(=O)N(C)C3CCOC3)c2-c2cccs2)nc1-c1ccc(F)cc1 (stereo not drawn)	nt	nt	nt	36.3%	nt
O=C(O)c1cccc(NC(=O)c2ccccc2)c1	10.0%	nt	15.2	-6.3%	nt
CCCNc1nc2c(c(=O)n(C)c(=O)n2C)n1Cc1ccc(F)cc1	11.2µM*	-8.9%	-36.9	?	0.2%
